A number with no mark means an inactive call.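 Rule for the calls: active = curve showing a falling signal whose half-maximal concentration is at most twice the top valid dose; inconclusive = flat curve with a moderate drop, or an unreliable fit; inactive = the rest.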
test: endogenous miR-21 quantity in Huh7 cells – cell-based, RT-qPCR, dry powder, selectivity assay for miR-122 inhibitor project, dose response (AID 687038); conditions: Huh7 miR-21 levels, qRT-PCR, 48 h; series mostly up to 35 µM; relative miR-21 level (fold): at the top concentration

SMILES	relative miR-21 level (fold)
Cn1c(=O)c(=O)n(C)c2cc(S(=O)(=O)N3CCOCC3)ccc21	1.13 fold
Cc1cc(C(C)(C)C)cc(S(=O)(=O)N2CCOCC2)c1C	0.967 fold
C[C@H]1CN([C@@H](C)CO)S(=O)(=O)c2ccc(C#Cc3ccncc3)cc2O[C@H]1CN(C)C(=O)C1CCOCC1	0.804 fold
CO[C@@H]1CN(C)C(=O)c2cc(NS(=O)(=O)c3ccc(Oc4ccccc4)cc3)ccc2OC[C@H](C)NC[C@@H]1C	0.767 fold
CN1C(=O)c2cc(NC(=O)c3cccc(F)c3)ccc2OC[C@@H]2O[C@H](CC(=O)O)CC[C@H]21	0.72 fold
CCCCN(CCCC)C(=O)CN(C)S(=O)(=O)c1ccc2c(c1)n(C)c(=O)c(=O)n2C	0.957 fold
CN1C(=O)c2cc(NC(=O)c3cccc(F)c3)ccc2OC[C@H]2O[C@@H](CC(=O)O)CC[C@@H]21	1.06 fold
CN(C)CCCOc1nn(Cc2ccccc2)c2ccccc12	2.12 fold
CCOC(=O)N1CCC(NC(=O)c2ccc3nc(N4CCC(C)CC4)sc3c2)CC1	0.949 fold
C[C@H]1CN([C@@H](C)CO)C(=O)c2cc(-c3ccc(C#N)cc3)cnc2O[C@H]1CN(C)C(=O)Nc1ccc(C(F)(F)F)cc1	0.659 fold
COc1cccc(-c2ccc3c(c2)O[C@H](CN(C)C(=O)C2CCOCC2)[C@H](C)CN([C@@H](C)CO)S3(=O)=O)c1	1.15 fold
CN(CC(=O)Nc1cccc(Cl)c1)S(=O)(=O)c1ccc2c(c1)n(C)c(=O)c(=O)n2C	1.34 fold
CN1C(=O)c2cc(NC(=O)c3cccc(F)c3)ccc2OC[C@H]2O[C@H](CC(=O)O)CC[C@H]21	0.703 fold
Cc1cc(C(C)(C)C)cc(S(=O)(=O)NCCc2ccncc2)c1C	1.35 fold
O=C(NCc1ccccc1Cl)c1ccc(CNc2c(NC3CCCCC3)c(=O)c2=O)cc1	0.249 fold
C/C=C/c1cnc2c(c1)C(=O)N([C@@H](C)CO)C[C@H](C)[C@H](CN(C)S(=O)(=O)c1ccc(OC)cc1)O2	1.01 fold

SMILES	relative miR-21 level (fold)
O=C(CNCCC1=CCCCC1)Nc1ccccc1N1CCCCCC1	0.482 fold
COc1ccc(-c2cnc3c(c2)C(=O)N([C@@H](C)CO)C[C@H](C)[C@H](CN(C)S(=O)(=O)c2ccc(OC)cc2)O3)cc1	0.767 fold
CN1C(=O)c2cc(NC(=O)c3cccc(F)c3)ccc2OC[C@@H]2O[C@@H](CC(=O)O)CC[C@H]21	1.08 fold [at 30 µM]
Cc1cccc(NC(=O)Nc2ccc3c(c2)C(=O)N(C)[C@@H]2CC[C@H](CC(=O)NCc4ccccc4Cl)O[C@H]2CO3)c1	2.03 fold
O=S(=O)(NCCc1ccncc1)c1ccccc1	1.14 fold
COCC(=O)N(C)C[C@H]1Oc2cc(C#Cc3cccnc3)ccc2S(=O)(=O)N([C@@H](C)CO)C[C@H]1C	1.05 fold
CCCC#Cc1ccc2c(c1)O[C@H](CN(C)C(=O)c1ccncc1)[C@H](C)CN([C@@H](C)CO)S2(=O)=O	0.809 fold
Cc1cccc(NC(=O)Nc2ccc3c(c2)C(=O)N(C)[C@@H]2CC[C@@H](CC(=O)NCc4ccccc4Cl)O[C@H]2CO3)c1	1.3 fold
CNC[C@@H]1Oc2cc(C#CC3CCCCC3)ccc2S(=O)(=O)N([C@@H](C)CO)C[C@@H]1C	1.32 fold
CCN(CC)C(=O)c1cccc(NC(=O)c2ccc(Cl)cc2Cl)c1	0.676 fold
COc1cccc(C(=O)Nc2ccc3c(c2)C(=O)N(C)C[C@@H](OC)[C@@H](C)CN[C@@H](C)CO3)c1	1.21 fold
C[C@H](CO)N1C[C@H](C)[C@@H](CN(C)C(=O)C2CCOCC2)Oc2cc(C#Cc3ccncc3)ccc2S1(=O)=O	0.591 fold
COCC(=O)N(C)C[C@H]1Oc2cc(-c3ccc(C#N)cc3)ccc2S(=O)(=O)N([C@H](C)CO)C[C@H]1C	0.916 fold
C[C@H](CO)N1C[C@H](C)[C@H](CN(C)C(=O)C2CCOCC2)Oc2cc(C#Cc3ccncc3)ccc2S1(=O)=O	0.799 fold
CN1C(=O)c2cc(NC(=O)c3cccc(F)c3)ccc2OC[C@H]2O[C@@H](CC(=O)O)CC[C@H]21	2.53 fold
C[C@@H]1CN([C@H](C)CO)S(=O)(=O)c2ccc(C#Cc3ccncc3)cc2O[C@@H]1CN(C)C(=O)C1CCOCC1	0.867 fold

Reference: PubChem BioAssay AID687038 (Broad Institute, 2013)
